Compound activity from PubChem BioAssay.
MazF activator: MazEF (E. coli) toxin RNase activation. actives 0.32% (n = 350,000). activation, % at 20 µM. FAM/BHQ RNA-DNA oligo cleavage fluorescence, 5 h. P0AE70; in the data active means activation above about 50%
Target sequence (P0AE70 whole entry, looked up): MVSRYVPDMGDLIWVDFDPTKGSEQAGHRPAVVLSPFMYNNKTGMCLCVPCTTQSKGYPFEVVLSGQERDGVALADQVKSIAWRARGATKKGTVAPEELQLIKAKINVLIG
TcdB inh: blocks C. difficile toxin B glycohydrolase activity. P18177. TcdB glycohydrolase enzymatic assay, plate reader. inhibition, % at 9.99 µM. actives 0.24% (n = 350,000). AID 652162; in the data active means inhibition above about 10%
Mtb hypoxia inh: Mtb hypoxia fluorescent reporter inhibition | M. tuberculosis hypoxia-regulated fluorescent reporter, fluorescence | fluorescence inhibition, % (concentration not given with the values) | actives 0.1% (n = 300,000) | AID 1159583; in the data active means fluorescence inhibition mostly above about 23%, no sharp cut-off; inactive means mostly below about 17%
RN4220 kill: S. aureus RN4220 growth inhibition; inhibition, % (no concentration beside the values); AID 1259311; actives 0.33% (n = 330,000); OD600, 16 h; in the data active means inhibition above about 85%;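 further: plate controls were untreated cells for no effect and reference antibiotic for full effect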
PfHsp40 rescue: restores yeast growth despite PfHsp40 toxicity; S. cerevisiae expressing PfHsp40, growth rescue, ATP luminescence; growth rescue, % at 12.5 µM; actives 0.68% (n = 340,000); in the data active means growth rescue above about 28%, passing the limit was not always enough;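 further: yeast W303a lacking pdr1 and pdr3 grown in galactose medium; growth measured after three days at 30 °C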
ugtP null kill: growth inhibition of S. aureus ugtP deletion strain. S. aureus RN4220 ugtP deletion, OD600 growth, 16 h. growth inhibition, % (test concentration not listed). actives 0.54% (n = 330,000); in the data active means growth inhibition above about 68%;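 further: plate controls were untreated wells for no effect and antibiotic for full effect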
Active calls of the source: *; x = no result shown; + = active, no number. Sampled rows, rich in hits. Any-hit rate of the full collection: about 1.3%.

SMILES | MazF activator | TcdB inh | Mtb hypoxia inh | RN4220 kill | PfHsp40 rescue | ugtP null kill
O=C(Cc1ccccc1)NN=Cc1cccn1-c1ccc([N+](=O)[O-])cc1 | x | x | 4.6 | 5.0 | x | -3.1
O=C(NNC(=O)c1ccccc1OCc1ccccc1)c1ccccc1O | -1.7 | 0.8 | 1.9 | 21.3 | 3.5 | 7.7
CCN(CC)C(=O)C1CC(=O)N(c2ccc(F)c(Cl)c2)C1 (configuration not stated) | 2.0 | x | 12.7 | 15.7 | 40.0* | 9.0
C[C@H]1CCCCO[C@H](CN(C)Cc2ccccc2)[C@@H](C)CN([C@@H](C)CO)C(=O)c2cc(NC(=O)Nc3ccccc3)ccc2O1 | x | 0.5 | x | x | x | x
Cc1cc(C=C2C(=O)c3ccccc3C2=O)c(C)n1-c1ccc(C(=O)O)cc1 | -11.6 | 26.7* | 6.0 | 19.2 | -1.1 | 13.7
Cc1cc(C)c2[nH]c(O)c(N=NC3=NC(=O)CS3)c2c1 | 4.0 | -0.8 | -0.3 | 4.7 | -0.3 | 10.1
CCCOC(=O)c1ccc(NC(=O)CC(C)(C)C)cc1 | -22.0 | -0.6 | 7.2 | -6.5 | 51.7* | -0.3
CCN(Cc1ccccc1)c1ccc(/C=N/N=C(N)N)cc1 | 19.3 | 0.5 | x | x | 2.4 | x
Cc1sc2c(c1C)C(O)=C(C(=O)Nc1ccccc1)S(=O)(=O)N2C | -15.9 | 0.6 | 2.0 | 24.3 | 153.2* | -6.7
CC(=S)/C=C1\Sc2ccccc2N1C | 11.2 | 0.9 | -4.5 | -0.3 | 1.5 | -1.3
CCCCOC(=O)Nc1sc2c(c1C(=O)OC)CCC2 | -4.2 | x | 1.6 | 6.5 | 0.3 | 92.3*
CCCn1c(=O)c(C(=O)Nc2cccc(C)c2)c(O)c2ccccc21 | 5.8 | -1.3 | 4.6 | 6.9 | -0.7 | 84.2*
O=C(Nc1nc(-c2ccccc2)cs1)c1cccs1 | 4.7 | x | x | 28.7 | 10.2 | 19.9
O=C(COc1ccc2c3c(c(=O)oc2c1)CCC3)c1ccc2c(c1)OCO2 | 124.6* | 0.0 | 9.6 | 10.6 | -1.0 | -10.3
CC(C)c1cn(CC[C@@H]2CC[C@H](N)[C@@H](CO)O2)nn1 | x | -2.0 | x | x | x | x
Oc1c(Br)cc(Br)cc1Br | -0.2 | 0.4 | 9.1 | 18.4 | -2.1 | 16.6
O=C(Nc1nc(-c2ccccn2)cs1)c1ccc(Cl)s1 | 7.2 | 0.7 | x | 51.4 | -1.2 | 58.3
CC(=NNC(=S)N1CC2CCC(CC2)C1)c1ccccn1 | 6.1 | 0.7 | x | x | x | x
CN1OC[C@@H]2CN(C(=O)C(C)(C)C)[C@H](c3cccc(N4CCOCC4)c3)C[C@@H]21 | 13.3 | 0.0 | x | x | 0.9 | x
O=C(O)c1cccc(S(=O)(=O)Nc2cc(Cl)ccc2Cl)c1 | 5.0 | -0.4 | 9.2 | 14.3 | -1.1 | 10.0
CN(CCOc1ccc(Cl)c(Cl)c1)Cc1ccccc1 | -8.1 | -0.1 | -1.2 | 4.7 | 36.1* | 17.6
Cc1nc(SCc2ccccc2F)c2cnn(-c3ccccc3)c2n1 | x | x | -2.1 | 97.0 | x | +
Cc1ccsc1/C=C/c1ccc2cccc(O)c2n1 | 6.4 | x | -0.9 | 4.7 | 445.8* | -10.7
CN1C(=O)c2cc(NC(=O)c3ccccc3Cl)ccc2OC[C@@H]2O[C@H](CC(=O)NCC(F)(F)F)CC[C@@H]21 | x | -1.8 | x | x | x | x
O=C1C(Br)=Cc2cccc3cccc1c23 | -112.9 | 3.0 | x | 82.5 | 3.4 | 91.5*
SMILES | MazF activator | TcdB inh | Mtb hypoxia inh | RN4220 kill | PfHsp40 rescue | ugtP null kill
CC1CC(C)CN(C(=O)c2cccc(S(=O)(=O)Nc3cc(C(F)(F)F)ccc3Cl)c2)C1 (configuration not stated) | -10.9 | -1.5 | 4.5 | 11.5 | 224.6* | 27.2
COc1cc([N+](=O)[O-])cc(C=NNC(=O)C(C)Nc2cccc3ccccc23)c1O (configuration not stated) | x | x | 0.6 | 7.0 | x | -10.0
CCn1cc(C(=O)O)c(=O)c2cc(F)c(N3CCNCC3)nc21 | -1.8 | 0.8 | x | 97.6* | -0.2 | 97.4*
COc1ccc2cc(C(=O)NN=Cc3sc4ccccc4c3O)ccc2c1 | x | x | 10.1 | 28.4 | x | -7.3
O=C1OC(c2ccc(O)cc2)(c2ccc(O)cc2)c2ccccc21 | 3.4 | -4.4 | 0.3 | 7.4 | 0.6 | 0.3
Cc1nc2ccccc2nc1N1CCCC1 | 4.8 | 1.4 | 15.3 | 5.2 | 1.1 | 5.3
NC(N)=N/N=C/c1ccc(N(c2ccccc2)c2ccccc2)cc1 | -5.3 | 2.3 | x | x | 105.5* | x
COc1ccccc1NS(=O)(=O)c1cccc(NC(=O)NCCCl)c1 | -12.4 | 1.9 | -3.9 | 1.0 | -0.8 | -3.2
CCN(CC)c1ccc(C=NNC(=O)CNC(=O)c2cccnc2)cc1 | x | x | x | 2.5 | x | 5.4
COc1ccc(Br)cc1C=NNC(=O)c1cc(Br)ccc1O | x | x | -2.8 | 1.8 | x | 2.3
CC(CCc1oc2ccc(Cl)cc2c1-c1ccc(C)o1)=NO | x | x | 6.3 | -2.9 | x | 87.0*
CCOc1cc(/C=C2\SC(=S)N(NS(=O)(=O)c3ccc(C)cc3)C2=O)ccc1O | -126.8 | -0.6 | 5.5 | 85.3* | 59.2* | 73.1
Cc1ccc(-c2cc3ccccc3nc2N2CCCC2)cc1 | 11.1 | x | x | -2.8 | -0.2 | 89.4*
CC(=O)N1c2c(cc(Br)cc2S(=O)(=O)N2CCN(c3ccccn3)CC2)CC1C (configuration not stated) | 6.7 | x | 8.3 | 1.7 | 52.5* | -0.3
CC1CCN(S(=O)(=O)c2ccc(C(=O)Nc3nnc(C4CC4)o3)cc2)CC1 | 2.2 | 0.6 | -1.1 | 48.4 | 58.0* | 23.4
CCc1sc(C(=O)Nc2nccs2)cc1C | -7.4 | 1.1 | -7.7 | -1.5 | 4.1 | -1.8
Cc1cc(/C=N/n2c(COc3ccccc3C)nc3ccccc3c2=O)c(O)c([N+](=O)[O-])c1 | -0.6 | 0.8 | x | x | 56.8* | x
Oc1ccc(/C=N/NC(=S)Nc2cccnc2)cc1O | -0.8 | 25.6* | x | x | 0.6 | x
CN1/C(=C/c2cccc[n+]2CCO)Sc2ccccc21 | -32.0 | 0.8 | -1.3 | -4.9 | -1.2 | -0.9
Cc1ccc(CSc2nnc(-c3ccc4c(c3)OCO4)o2)cc1 | 6.9 | x | x | -1.3 | -0.4 | 11.9
O=C(O)CCN1C(=O)/C(=C/c2ccc(-c3nc4ccccc4s3)o2)SC1=S | 5.7 | x | 21.9 | 99.4* | -1.5 | 1.5
CC(=NNC(=O)COc1ccc(C(C)(C)C)cc1)c1ccccc1 | x | x | 3.1 | 1.0 | x | -3.5
COc1ccc(Cn2cc3c(-c4ccc(F)cc4)nnc-3c3cc(OC)c(OC)cc32)cc1 | 557.9* | 1.6 | 5.8 | -6.5 | -0.6 | 6.5
Cc1c(Cl)cccc1NC(=S)NCCC(C)C | 3.5 | x | 10.9 | -1.2 | 0.1 | 0.1
COC(=O)c1ccc(C2C(C(=O)c3cc4ccccc4o3)=C(O)C(=O)N2c2cc(C)on2)cc1 (configuration not stated) | 2.2 | 1.7 | x | x | 2.2 | x
O=C(C=Cc1ccccc1)c1ccc([N+](=O)[O-])cc1 | 4.0 | 0.4 | 18.1 | 8.4 | 1.6 | 0.2
Nc1nonc1-n1nnc(C(=O)NN=Cc2cc(Cl)ccc2O)c1CN1CCCCCC1 | x | x | x | -0.6 | x | -0.6
